pPAFAH FP inh – pPAFAH (human) enzyme inhibition | Q13093 | inhibition, % at 3.39 µM | recombinant pPAFAH, FP-rhodamine probe fluorescence polarization | 330,000 compounds, 1.5% hits;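 active means inhibition above the mean inhibition across the screen plus 3 SD, cut at about 25% in these data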;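 further: inhibitors block binding of the rhodamine activity-based probe so polarization drops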
Target sequence (Q13093 whole entry, looked up): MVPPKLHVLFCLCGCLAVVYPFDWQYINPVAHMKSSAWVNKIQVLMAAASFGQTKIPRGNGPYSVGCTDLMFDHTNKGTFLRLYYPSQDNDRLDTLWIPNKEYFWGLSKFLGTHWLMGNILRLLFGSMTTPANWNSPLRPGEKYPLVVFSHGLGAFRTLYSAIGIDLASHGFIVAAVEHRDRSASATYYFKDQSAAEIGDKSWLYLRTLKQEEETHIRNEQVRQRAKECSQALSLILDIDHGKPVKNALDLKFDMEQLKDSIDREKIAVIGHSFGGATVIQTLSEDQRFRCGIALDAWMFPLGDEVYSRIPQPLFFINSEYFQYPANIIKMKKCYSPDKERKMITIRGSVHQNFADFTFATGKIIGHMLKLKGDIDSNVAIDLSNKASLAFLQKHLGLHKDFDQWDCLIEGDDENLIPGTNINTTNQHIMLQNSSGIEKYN
PAD4 inh – inhibitors of human PAD4. recombinant PAD4, RCA probe fluorescence polarization. inhibition, % at 6.36 µM. 330,000 compounds, 0.41% hits. AID 485272;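 active means percent inhibition above a cutoff equal to the mean of all tested compounds plus 3 SD, cut at about 15% in these data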
GSTO1 counter – blocks human GSTO1 in RBBP9 counter-screen; P78417; recombinant GSTO1, activity-based probe fluorescence polarization; inhibition, % at 5.96 µM; 300,000 compounds, 1.1% hits; AID 1974;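 active means inhibition above the campaign mean inhibition plus 3 SD, cut at about 35% in these data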
Target sequence (P78417 whole entry, looked up): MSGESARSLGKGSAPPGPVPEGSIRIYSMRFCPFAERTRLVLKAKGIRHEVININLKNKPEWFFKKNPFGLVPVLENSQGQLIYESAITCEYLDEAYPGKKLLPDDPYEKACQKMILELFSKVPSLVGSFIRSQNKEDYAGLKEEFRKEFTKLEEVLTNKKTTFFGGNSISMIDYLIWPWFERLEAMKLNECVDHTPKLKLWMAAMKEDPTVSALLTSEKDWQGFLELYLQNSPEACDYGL
Fam108B counter – blocks mouse Fam108B hydrolase in RBBP9 counter-screen | recombinant Fam108B, FP-Rh probe fluorescence polarization | AID 1947 | 300,000 compounds, 0.33% hits | inhibition, % at 9.51 µM;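 active means inhibition above the screen mean inhibition plus 3 SD, computed separately per campaign, cut at about 18% in these data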;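 further: inhibitors lower polarization as less probe binds the enzyme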
PME-1 inh – blocks human protein phosphatase methylesterase 1; 320,000 compounds, 0.53% hits; inhibition, % at 5.9 µM; Q9Y570; recombinant PME-1, FP-Rh probe fluorescence polarization; AID 2130;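 active means inhibition above the campaign mean of all compounds plus 3 SD, cut at about 26% in these data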;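 further: competitive labeling of PME-1 active site by serine hydrolase directed probe; inhibitors block probe labeling so polarization falls and inhibition rises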
pPAFAH FP conf – confirmation of human plasma PAF acetylhydrolase (pPAFAH) inhibitors; AID 463230; 2,300 compounds, 72% hits; shares compounds with pPAFAH FP inh; recombinant pPAFAH, FP-Rh probe fluorescence polarization; inhibition, % at 3.39 µM;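 active means mean inhibition of the triplicate above the hit cutoff set for the earlier primary screen, cut at about 25% in these data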
Of the large screens only hits and unclear results are named; the others gave an inactive call (follow-up assays come after a bar, where shown). A selection: hits, their analogues and other compounds. The true share with any hit is near 2.3%.

Cc1ccc(-c2csc(NS(=O)(=O)c3cccc(F)c3)n2)o1	pPAFAH FP inh 47 (no result: GSTO1 counter, Fam108B counter, PME-1 inh) | pPAFAH FP conf 72
Cc1c(C(C)(C)C)s/c(=N/S(=O)(=O)c2ccccc2)n1C	none
CC(C)(C)NC(=O)NC(=O)CN1CCCCCCC1	none
CN(C(=O)CC1C(=O)NCCN1Cc1ccc(F)c(F)c1)C1CCOCC1 (stereo unspecified)	pPAFAH FP inh 58.6 | pPAFAH FP conf inactive
Cc1[nH]c2ccccc2c1N=Nc1ccccc1C(=O)O	pPAFAH FP inh 47, PME-1 inh 30 | pPAFAH FP conf 31
COc1cccc(NC(=O)[C@H](C)NC(=O)C2CCN(S(=O)(=O)c3ccc(C)cc3)CC2)c1	none
COc1ccccc1C(=O)NCC(=O)OCC(=O)Nc1ccc2[nH]c(=O)[nH]c2c1	pPAFAH FP inh 39.4 | pPAFAH FP conf inactive
Cc1cccc(C)c1NC(=O)CNC(=O)c1c(-c2ccccc2)noc1C	none (no result: GSTO1 counter, Fam108B counter)
CCn1nc2cc(C(=O)NCCc3cccs3)ccc2c1OC	pPAFAH FP inh 50 | pPAFAH FP conf inactive
CC1Cc2cc(S(=O)(=O)N3CCC(C(=O)NCc4ccco4)CC3)ccc2N1C(=O)C1CCC1 (stereo unspecified)	none
O=C(O)CC1S/C(=N/N=C/c2ccc(-c3ccc(Cl)c([N+](=O)[O-])c3)o2)NC1=O (stereo unspecified)	pPAFAH FP inh 36, GSTO1 counter 37 | pPAFAH FP conf inactive
Cc1ccc(C)n1Cc1ccc(C(=O)O)cc1	pPAFAH FP inh 47.2, GSTO1 counter 58.5, Fam108B counter 37.4 | pPAFAH FP conf 62.2
COc1cc(C2C(C#N)=C(N)OC3=C2C(=O)CCC3)c([N+](=O)[O-])cc1OC (stereo unspecified)	pPAFAH FP inh 38.2, GSTO1 counter 37.5, Fam108B counter 19.1 | pPAFAH FP conf inactive
NS(=O)(=O)c1ccc(N2CCCC2=O)c([N+](=O)[O-])c1	pPAFAH FP inh 43.5 | pPAFAH FP conf inactive
CCN(CC)c1ccc(-c2nn3c(-c4n[nH]c5c4CCC5)nnc3s2)cc1	pPAFAH FP inh 35 | pPAFAH FP conf 45
O=C(N/N=C/c1cc([N+](=O)[O-])ccc1O)c1c[nH]c2ccccc12	none
CCCCSCCCNC(=O)Nc1ccc(CC)cc1	none
CC(C)(O)[C@@H]1CC[C@@](C)(C2CC[C@]3(C)C2[C@H](O)CC2[C@@]4(C)CC[C@H](O)C(C)(C)C4[C@@H](O[C@H]4O[C@@H](CO)[C@H](O)[C@@H](O)[C@@H]4O[C@@H]4O[C@H](CO)[C@@H](O)[C@H](O)[C@H]4O)C[C@]23C)O1 (stereo in doubt)	none (no result: GSTO1 counter, Fam108B counter, PME-1 inh)
O=C(Nc1cc(S(=O)(=O)N2CCOCC2)ccc1O)c1ccc(NS(=O)(=O)c2ccc(Cl)s2)cc1	pPAFAH FP inh 45.0 | pPAFAH FP conf 45.3
S=c1[nH]nc(-c2cc3c(s2)-c2ccccc2CC3)o1	pPAFAH FP inh 38 | pPAFAH FP conf 62
O=C(CCCn1c(SCc2cc(=O)n3cc(Cl)ccc3n2)nc2ccccc2c1=O)NCC1CCCO1 (stereo unspecified)	none
N#Cc1c(NCCCO)nc(-c2ccccc2)c2c1CCCC2	pPAFAH FP inh 36 | pPAFAH FP conf inactive
COc1cccc(CNS(=O)(=O)c2c(C)[nH]c(C)c2C(=O)N2CCCCC2)c1	none
CCCCCCCC[n+]1c(C)n(-c2ccccc2)c2ccc(NC(C)=O)cc21	none
Cc1ccccc1C(=O)Nc1cccc(C(=O)N/N=C/c2cc(Cl)cc([N+](=O)[O-])c2O)c1	pPAFAH FP inh 38 | pPAFAH FP conf 42
COCCN=C1Sc2nc3ccc(C)cc3cc2CN1Cc1cccs1	pPAFAH FP inh 40 | pPAFAH FP conf 60
C=CCn1c(N/N=C/c2ccc(O)cc2)nc2ccccc2c1=O	pPAFAH FP inh 35.1 | pPAFAH FP conf inactive
NC(=S)Nc1cccc2cccnc12	none
CC(=O)c1ccc(NC(=O)CSc2nnc(-c3ccco3)c(-c3ccco3)n2)cc1	pPAFAH FP inh 46.4, GSTO1 counter 35.3 | pPAFAH FP conf inactive
COc1ccc(-c2n[nH]c(C)c2-c2ccc(Cl)cc2)c(O)c1	none
Cc1ccc(NS(=O)(=O)c2ccc(Cl)c(C(=O)Nc3cccc(C(=O)O)c3)c2)cc1	none
O=C(CNc1ccc(Cl)cc1)NNC(=S)NCc1ccccc1	none
CCOc1ccc2c(c1)C(=O)c1cc(OCC(=O)O)ccc1-2	pPAFAH FP inh 36.9 | pPAFAH FP conf inactive
Cc1cc(C)nc(N/N=C/C2=C(N3CCOCC3)C(=C\c3ccc(Cl)cc3)/CC2)n1	pPAFAH FP inh 62.4 | pPAFAH FP conf 98.1
O=C(C[C@@H]1C/C=C/CCCC(=O)O[C@H](c2ccccc2)CNC1=O)N[C@H](CO)Cc1ccccc1	none (no result: GSTO1 counter, Fam108B counter, PME-1 inh)
COc1cc2c(cc1OC)C(c1cccs1)N(C(=O)c1cccc(S(=O)(=O)N(C)C)c1)CC2 (stereo unspecified)	none
CC1=C([N+](=O)[O-])C(c2cccc(Br)c2)C2=C(N1)c1ccccc1C2=O (stereo unspecified)	pPAFAH FP inh 37.8, PME-1 inh 33.5 | pPAFAH FP conf 25.9
Cc1cccc(N2CC(C(=O)Nc3ccc4c(c3)OCCO4)CC2=O)c1C (stereo unspecified)	none
CN(C)C(=O)NC(Nc1ccc(Cl)cc1Cl)C(Cl)(Cl)Cl (stereo unspecified)	pPAFAH FP inh 42 | pPAFAH FP conf inactive
CCOC(=O)C1(C)NC(c2cccc(C)c2)C2C(=O)N(c3ccccc3)C(=O)C21 (stereo unspecified)	none
COc1ccc2[nH]c(O)c(N=NC(=O)c3ccc(NS(=O)(=O)c4cccs4)cc3)c2c1	pPAFAH FP inh 44.0, PME-1 inh 29.9 (no result: GSTO1 counter, Fam108B counter) | pPAFAH FP conf 39.3
O=C(O)Cc1ccc(N=Nc2c(O)c(C(=O)O)cc3ccccc23)cc1	pPAFAH FP inh 67 | pPAFAH FP conf 34
CCOC(=O)c1ccc(N2C(=O)CC(Sc3ncccn3)C2=O)cc1 (stereo unspecified)	pPAFAH FP inh 40 | pPAFAH FP conf inactive
Nc1nn(-c2ccccc2)c(N)c1N=Nc1ccc2c(c1)OCO2	none
CCN(C[C@H]1N[C@@](CC)(C(=O)OC)[C@H]2C(=O)N(C)C(=O)[C@@H]12)C(=O)Nc1ccccc1	none (no result: GSTO1 counter, Fam108B counter, PME-1 inh)
N#C/C(=C\c1ccc(N2CCOCC2)o1)c1nc2ccccc2[nH]1	none
O=C(CSc1nc2scc(-c3ccco3)c2c(=O)n1-c1ccccc1)N1CCOCC1	none
N#C/C(=C(/O)c1ccc2c(c1)OCO2)c1nc2cc(C(F)(F)F)ccc2s1	pPAFAH FP inh 38 | pPAFAH FP conf 60
COc1ccc(S(=O)(=O)/N=C2/NC(=O)/C(=C\c3ccco3)S2)cc1	pPAFAH FP inh 35.3 | pPAFAH FP conf inactive
C=CCNc1nc(C(=O)OCC(=O)N(Cc2ccccc2)C(C)C)cs1	none (no result: GSTO1 counter, Fam108B counter)
Nc1nc(-c2ccco2)c(-c2ccco2)s1	pPAFAH FP inh 37 | pPAFAH FP conf inactive
O=C(O)c1cccc(Nc2nc3ccccc3nc2NS(=O)(=O)c2cccs2)c1	none
O=C(O)COc1ccccc1/C=N/NC(=O)CSc1nc2ccccc2n1Cc1ccc(Cl)cc1	none

Source: PubChem BioAssay
